In all, about 33,000 sequences were measured (“E-score (-0.5 to 0.5)”: median about -0.04, highest 2% from about 0.36 on). Many of the other results were omitted from the sample, so the highest values are more common in it than they were.
These sequences were tested against T1, Hmlalpha2 (UniProt P0CY09) (assay: PBM E-score (8-mer binding enrichment) (E-score (-0.5 to 0.5)); higher = stronger / more preferred TF binding). Conditions: protein concentration: 200 nM; construct: GST-full length.
T1 sequence: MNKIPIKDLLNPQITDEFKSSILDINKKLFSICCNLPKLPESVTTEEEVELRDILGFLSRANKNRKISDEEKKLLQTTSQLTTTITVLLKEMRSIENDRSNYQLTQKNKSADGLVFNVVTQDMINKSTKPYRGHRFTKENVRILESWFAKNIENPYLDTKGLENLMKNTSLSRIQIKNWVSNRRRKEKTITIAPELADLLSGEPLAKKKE
Method: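 Universal 'all 10-mer' protein binding microarrays (Agilent AMADID 015681) probed with GST-tagged S. cerevisiae TFs (full-length or DBD) made by in vitro transcription/translation (PURExpress), about 100-200 nM. Bound TF was detected with fluorescent anti-GST. Each ungapped 8-mer (which stands for itself and its reverse complement) is scored by the PBM enrichment score (E-score), a modified Wilcoxon-Mann-Whitney statistic from -0.5 to +0.5, computed with the Universal PBM Analysis Suite. Scale: above 0.35 generally sequence-specific binding.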

Sequence | PBM E-score
GTCCCTTA | -0.127
AAACACGT | 0.361
GTAATTAC | 0.452
AAAACAGA | 0.137
CAACGGAG | -0.12
TATCCTAA | 0.00317
CATACCCA | 0.182
GAACGATC | -0.0263
AACGCATG | 0.248
ACACACAC | 0.326
AGAACTAA | 0.189
GGCCTACC | -0.247
CGCGGCCC | -0.135
CTTATGTC | 0.117
TCATTAGA | 0.0985
CGACCGAA | -0.0499
ATCTACGA | 0.014
CCTAAGAG | -0.136
GTACATTA | 0.316
CCTCTTCG | -0.127
ATTTACCC | 0.0345
GCACGTAA | 0.348
CAATACAA | 0.256
GACGTGGA | -0.209
GAAACCAA | 0.00698

Sequence | PBM E-score
GTGTTTAA | 0.351
CCTTACAC | 0.334
TCTACAGA | 0.133
ACCAGAAT | 0.0511
GTAACATA | 0.355
ATCTGTGG | -0.267
CCCTTTAG | -0.261
CAGTAAAA | 0.134
GCGATTAC | 0.275
CTAAACAA | 0.0668
AGTGTAAG | 0.116
CTGTAAGA | 0.0715
ACTACAAG | 0.267
CGGAGGGC | -0.293
GCGTTAAC | 0.379
GTGCGTGA | 0.192
AGACACGC | 0.147
CTTGAAAC | -0.111
CCAGGACG | 0.0263
CGAAAGAA | -0.0556
GCACGGTA | -0.0709
ACATGTCT | 0.305
ACTACAGG | 0.133
CCGGCGGA | -0.234
CAATGTTA | 0.284

Sequence | PBM E-score
AGACGCCT | -0.0767
ATTATACA | 0.34
TAATAACA | 0.387
AGCGTGTG | 0.249
AGAATCTC | -0.015
GTTCTGAA | 0.213
CCTACACG | 0.393
TAGGTTGA | 0.0343
AATGCAGT | -0.00748
GGAAAAAC | 0.0566
GATAAGAC | -0.0897
TACACGCA | 0.442
ATCATGCG | -0.0811
CATAACAC | 0.397
AGTGCACC | -0.2
GAAGGCCA | -0.38
GCGTAAGA | 0.249
ATATGTTC | 0.198
CACATTAC | 0.375
CCCACGAA | -0.102
AGTCTGCC | -0.184
CCACATAG | -0.105
ACGTAATC | 0.392
AAGTAACA | 0.245
TAACACGA | 0.469

Sequence | PBM E-score
GCACGCAC | -0.213
ATTTCTAC | 0.234
AACACGGA | 0.374
CCAACATA | 0.314
TACTATAA | 0.171
CCTGTTAG | 0.0951
CCTCCCCA | -0.233
ATTCCCAC | -0.125
AGCATGTC | 0.267
AAATGCTG | 0.229
CCGCGTAC | 0.266
CCCAAAGA | -0.0661
CCCATGTC | 0.161
CTGTATTA | 0.191
CTCCTATC | -0.139
TAACAAGA | 0.377
CGATGTTA | 0.353
GGCGTATA | 0.106
CCTTGTTA | 0.371
AAGTGCTG | 0.107
ACTTGTAA | 0.381
CAATATTA | 0.213
AAAACACG | 0.426
TAGTGTAA | 0.323
CAATAACA | 0.239

Sequence | PBM E-score
AACTGCTA | -0.0585
TGTAAACA | 0.461
GTAAAAAC | 0.385
TCTTTACA | 0.445
ATCGGGGC | -0.175
ATACACGA | 0.432
GTAAACAA | 0.37
AGCTGCAA | -0.227
GCAAAACC | -0.272
CTGATTAA | 0.141
AGCAATCG | 0.108
CGGTGCGC | -0.279
GTTCTAGA | -0.00839
ACATGCCG | 0.356
CTATGTTC | 0.252
CACACAAC | 0.27
GGTTACAC | 0.314
GCTTGTAA | 0.411
GCACGCCC | -0.0771
GTTGTGTA | 0.448
ATGCACAC | 0.106
ACACACAG | 0.364
CTCTACAA | 0.277
CTACACAC | 0.391
GATCTACA | 0.345

Sequence | PBM E-score
GACTACTC | -0.0288
CATGTTGC | 0.334
GAGGAAGC | -0.231
AGCATGTA | 0.458
CCTAGCGC | -0.102
TCCGCGGA | -0.0621
ATGTAGGC | 0.169
GGAGGCTA | -0.325
GTACGCAA | 0.155
ATTAACCC | 0.0714
ACGTAGAT | 0.267
AACAACAT | 0.385
CCCTAGAG | -0.232
CCACGTAA | 0.33
CTTAACAC | 0.419
ACACGTGG | 0.293
AAGCATGT | 0.377
TACATACA | 0.443
GCTATGCA | -0.0142
CCATACAC | 0.145
CGGGTCCA | -0.262
ACATGTCG | 0.343
GCAGTTGA | -0.157
CCGAATGC | -0.125
CACATGGA | 0.197

Sequence | PBM E-score
AAACATGG | 0.349
ACTTCTTC | 0.0141
GTTGTTGA | 0.259
TGTAGAAA | 0.429
CGACTGAC | -0.137
GACATGTA | 0.423
AATGATAT | 0.0696
ACAAGCCT | 0.227
CACATCCC | -0.0137
TATGTTAA | 0.459
AAGCAGGG | -0.116
ATCAACAA | 0.306
AGGTTGGG | -0.0364
AACACCGA | 0.193
CTCTTCGC | -0.205
CAGTGTAG | 0.243
CAGAGCTC | -0.142
AAGACGAT | 0.0721
AATTGACA | 0.275
AATACGCG | 0.399
ATAACATC | 0.327
ACTTACAG | 0.134

From the supplement of paper PMC3334620
